About 14,000 (4.5%) of roughly 310,000 compounds showed an effect of 50% or more. The effect is printed as a negative number. What follows is part of a selection rich in strong results, with near analogues and random picks from the rest.
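Also: peak tail current of the secondary pulse compared with the same well before compound.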

Sequence of human ether-à-go-go-related gene (hERG) potassium channel (Q12809 whole entry, looked up): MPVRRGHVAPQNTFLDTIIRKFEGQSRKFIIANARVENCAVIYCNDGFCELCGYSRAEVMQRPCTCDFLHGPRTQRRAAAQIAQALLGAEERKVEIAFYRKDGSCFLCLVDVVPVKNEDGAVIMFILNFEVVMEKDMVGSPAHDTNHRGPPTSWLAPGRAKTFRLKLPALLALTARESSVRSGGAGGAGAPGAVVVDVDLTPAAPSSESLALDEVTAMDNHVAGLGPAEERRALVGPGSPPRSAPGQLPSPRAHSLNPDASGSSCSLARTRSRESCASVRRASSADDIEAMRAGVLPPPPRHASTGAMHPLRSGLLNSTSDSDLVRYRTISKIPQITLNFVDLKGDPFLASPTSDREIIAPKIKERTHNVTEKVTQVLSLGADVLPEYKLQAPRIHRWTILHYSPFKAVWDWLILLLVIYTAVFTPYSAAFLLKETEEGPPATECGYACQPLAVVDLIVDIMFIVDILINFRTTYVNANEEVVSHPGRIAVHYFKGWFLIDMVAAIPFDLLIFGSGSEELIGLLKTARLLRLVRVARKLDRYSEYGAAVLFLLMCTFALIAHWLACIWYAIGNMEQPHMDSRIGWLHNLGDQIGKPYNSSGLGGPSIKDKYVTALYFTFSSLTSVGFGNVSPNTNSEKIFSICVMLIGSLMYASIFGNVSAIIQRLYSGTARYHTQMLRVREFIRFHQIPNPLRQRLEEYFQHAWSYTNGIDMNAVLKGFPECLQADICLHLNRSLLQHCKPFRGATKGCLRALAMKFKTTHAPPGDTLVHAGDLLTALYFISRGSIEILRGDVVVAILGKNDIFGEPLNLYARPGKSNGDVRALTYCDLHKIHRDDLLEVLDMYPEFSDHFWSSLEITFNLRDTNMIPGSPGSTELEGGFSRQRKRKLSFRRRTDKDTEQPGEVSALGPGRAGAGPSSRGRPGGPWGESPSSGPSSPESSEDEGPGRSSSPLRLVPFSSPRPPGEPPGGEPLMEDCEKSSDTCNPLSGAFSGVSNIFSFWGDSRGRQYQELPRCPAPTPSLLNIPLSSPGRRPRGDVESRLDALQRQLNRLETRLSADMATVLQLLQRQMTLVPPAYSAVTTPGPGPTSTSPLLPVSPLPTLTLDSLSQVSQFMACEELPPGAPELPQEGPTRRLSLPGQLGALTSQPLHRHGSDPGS

This assay has as its target human ether-à-go-go-related gene (hERG) potassium channel (human, UniProt Q12809). The assay can be described thus: primary screen, population patch clamp on CHO cells stably expressing hERG; higher = less effect of the substance.
In the case of `CC(C)C(=O)Nc1nc(-c2ccc([N+](=O)[O-])cc2)cs1`, the “hERG current change (%, negative = inhibition) at 10uM” value was 7.04%.

For the compound `Cn1c(=O)cc(SCC(=O)NCC2CCCO2)c2ccc(Cl)cc21` (stereo not shown), the “hERG current change (%, negative = inhibition) at 10uM” value is given as -7.37%.

As to `Cc1ccc(C)c(NC(=S)N/N=C2\CCc3ccccc32)c1`, the “hERG current change (%, negative = inhibition) at 10uM” value was 9.03%.

Take `NS(=O)(=O)c1ccc(NC(=O)COC(=O)c2ccc3c(c2)OCCO3)cc1`: the “hERG current change (%, negative = inhibition) at 10uM” value is reported as 24%.

`CCN(CC)CCCNC(=O)c1[nH]c2ccccc2c1Sc1ccc(Cl)cc1`: the “hERG current change (%, negative = inhibition) at 10uM” value is recorded as -89.5%.

On to `Cc1ccc(C)c(S(=O)(=O)N2CCN(C(=O)c3ccc(-n4cncn4)c([N+](=O)[O-])c3)CC2)c1`, for which the “hERG current change (%, negative = inhibition) at 10uM” value was -72.1%.

For the compound `COc1ccc(CN2CCN(C3CCC3)CC2CCO)c(C)c1C` (stereo not shown), the “hERG current change (%, negative = inhibition) at 10uM” value stood at 0.432%.

For the compound `Cc1ccc(C(=O)N/C(=C\c2ccco2)C(=O)NCCN2CCOCC2)cc1`, the “hERG current change (%, negative = inhibition) at 10uM” value is reported as -23.2%.

In the case of `CCC(C)NC(=O)C1CCN(S(=O)(=O)N2CCOCC2)CC1` (stereo not shown), the “hERG current change (%, negative = inhibition) at 10uM” value was 22.8%.

On to `Cc1cc2oc(=O)c(CC(=O)NCCCO)c(C)c2c2occ(C(C)(C)C)c12`, for which the “hERG current change (%, negative = inhibition) at 10uM” value is -9.35%.

As to `N=c1c2c3c(sc2ncn1Cc1ccccc1)CCCC3`, the “hERG current change (%, negative = inhibition) at 10uM” value is given as -49.7%.

As for `COc1ccc(OCC(=O)N2CCN(C(=O)c3cccs3)CC2)cc1`, the “hERG current change (%, negative = inhibition) at 10uM” value is on record as -43.3%.

Take `CCc1nnc(NS(=O)(=O)c2ccc(NC(=O)c3ccccc3OC)cc2)s1`: the “hERG current change (%, negative = inhibition) at 10uM” value is 18.5%.

Take `Cc1cccc(C)c1OP(N)(=O)Oc1c(C)cccc1C`: the “hERG current change (%, negative = inhibition) at 10uM” value is 11%.

Turning to `Cl.O=C1CSC(c2cn(-c3ccccc3)nc2-c2ccc3c(c2)OCCO3)N1CCN1CCOCC1` (stereo not shown), the “hERG current change (%, negative = inhibition) at 10uM” value is -21.2%.

Turning to `CCCN1Cc2cccc(C(=O)NC(CC(=O)OCC)c3ccc(OC(C)C)cc3)c2C1=O` (stereo not shown), the “hERG current change (%, negative = inhibition) at 10uM” value is on record as -37.6%.

As to `Cc1ccc(S(=O)(=O)N2[C@@H](c3cccc(Cl)c3)C(C(=O)O)=CC[C@H]2c2cccc(Cl)c2)cc1`, the “hERG current change (%, negative = inhibition) at 10uM” value is 3.05%.

For `S=c1nc(-c2ccccc2)n(CCN2CCOCC2)c2c1CCCC2`, the “hERG current change (%, negative = inhibition) at 10uM” value is reported as -13.4%.

On to `COc1cccc(C(=O)C2CCCN(Cc3ccc(OC)c(Cn4cncn4)c3)C2)c1` (stereo not shown), for which the “hERG current change (%, negative = inhibition) at 10uM” value is -58.6%.

`N#CCSc1nnc(COc2ccc3ccccc3c2)o1`: the “hERG current change (%, negative = inhibition) at 10uM” value is reported as -5.89%.

Turning to `COc1cc2c(cc1OC)C(c1cccs1)N(C(=O)c1cccnc1)CC2` (stereo not shown), the “hERG current change (%, negative = inhibition) at 10uM” value is on record as -54.9%.

For the compound `CCc1nc2ccc(C(=O)N3CCN(c4ccc([N+](=O)[O-])cc4)CC3)cc2nc1CC`, the “hERG current change (%, negative = inhibition) at 10uM” value is given as -72.1%.

In the case of `CC(=O)N1CCN(CCN=Cc2c(O)n(-c3ccc(F)cc3)c(=S)[nH]c2=O)CC1`, the “hERG current change (%, negative = inhibition) at 10uM” value is listed as 22.1%.

In the case of `CCc1ccccc1NC(=O)CNC(=O)c1cc(C2CC2)nn1-c1ccccc1`, the “hERG current change (%, negative = inhibition) at 10uM” value is reported as -28.8%.

For `Nc1c(N2CCCC2)c2ccccc2oc1=O`, the “hERG current change (%, negative = inhibition) at 10uM” value was determined as 2.82%.

Consider `Cc1cc(C)n2nc(SCC(=O)c3cc(C)n(CC4CCCO4)c3C)nc2n1` (stereo not shown), for which the “hERG current change (%, negative = inhibition) at 10uM” value is recorded as 1.05%.

Consider `Cc1ccccc1Nc1c(-c2ccc(N3CCOCC3)cc2)nc2cnccn12`, for which the “hERG current change (%, negative = inhibition) at 10uM” value is listed as -1.1%.

As for `O=C(O)CSc1sc(=S)sc1SCC(=O)O`, the “hERG current change (%, negative = inhibition) at 10uM” value is listed as 13.7%.

As for `O=C(c1cccc(C(=O)N2CCN(Cc3ccccc3)CC2)c1)N1CCN(Cc2ccccc2)CC1`, the “hERG current change (%, negative = inhibition) at 10uM” value is reported as -17.2%.

Turning to `COc1ccc(CNS(=O)(=O)c2ccc(S(=O)(=O)NC3CC3)cc2)cc1`, the “hERG current change (%, negative = inhibition) at 10uM” value turned out to be 17.9%.

As to `CC(C)(C)c1ccc(/C=C/C(=O)NCCCn2ccnc2)cc1`, the “hERG current change (%, negative = inhibition) at 10uM” value is on record as -46.5%.

On to `CCc1nc(SCC(=O)N2c3ccccc3CC2C)c2c(C)c(C)sc2n1` (stereo not shown), for which the “hERG current change (%, negative = inhibition) at 10uM” value is given as -5.78%.

For `O=C(CSc1ccccc1)NCCSCc1ccccc1`, the “hERG current change (%, negative = inhibition) at 10uM” value is -3.89%.

Consider `CCOc1ccc(C(=O)Nc2ccc3c(c2)OCCO3)cc1`, for which the “hERG current change (%, negative = inhibition) at 10uM” value turned out to be -1.74%.

In the case of `CCCCN(C)C1=Nc2cccc3cccc1c23`, the “hERG current change (%, negative = inhibition) at 10uM” value is -72%.

As for `O=c1c(C=NCCCO)c(-c2ccccc2)[nH]n1-c1nc2ccccc2s1`, the “hERG current change (%, negative = inhibition) at 10uM” value was -72.6%.

As for `Cc1nc(NCc2ccc3c(c2)OCO3)c2nnn(Cc3ccccc3)c2n1`, the “hERG current change (%, negative = inhibition) at 10uM” value is given as -13.9%.

Turning to `COc1ccc(NC(=O)CN2CCN(S(=O)(=O)c3ccc(Cl)cc3)CC2)cc1Cl`, the “hERG current change (%, negative = inhibition) at 10uM” value is on record as -0.308%.

For the compound `CCOC(=O)C1CCN(Cc2ccc(Cl)c(Cl)c2)CC1`, the “hERG current change (%, negative = inhibition) at 10uM” value was -5.6%.

In the case of `N#CC1=C(N)N(c2ccccc2)C(c2cccc([N+](=O)[O-])c2)C1(C#N)C#N` (stereo not shown), the “hERG current change (%, negative = inhibition) at 10uM” value was -29.6%.

In the case of `COc1ccccc1CNC(=O)c1ccccc1C(=O)NC(CC(C)C)C(=O)NCc1ccccc1OC` (stereo not shown), the “hERG current change (%, negative = inhibition) at 10uM” value was determined as 10.6%.

Take `N/C(Cc1ccc([N+](=O)[O-])cc1)=N\OC(=O)c1ccco1`: the “hERG current change (%, negative = inhibition) at 10uM” value was determined as -26.8%.

Take `Cc1n[nH]c(C)c1CCNC(=O)C1CCC(=O)N(CCc2cccc(F)c2)C1` (stereo not shown): the “hERG current change (%, negative = inhibition) at 10uM” value stood at 9.63%.

Source of the values: article PMC4336329 (PLoS ONE, 2015).
